Fluorescein fluor – compound fluoresces in the fluorescein spectral region. Compound autofluorescence, 480/540 nm, fluorescein-equivalent; active compounds read high. max fluorescein-equivalent concentration, M. 59,000 tested, 0.91% active. AID 593; in the data active = max fluorescein-equivalent concentration above about 10 nM; inconclusive = between about 1.1 nM and that limit
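First, buffer (100 mM Tris, pH 8.0) dispensed; second, compounds and fluorescein standards pinned in; third, 15 min room-temperature incubation; finally, imaging at ex 480 nm/em 540 nm. Fluorescence normalized against the six-point fluorescein curve.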
Rhodamine autofl – compound autofluorescence in rhodamine spectral region | max dye-equivalent concentration, M | AID 594 | Rhodamine-region fluorescence, 547/598 nm, Tris buffer; active compounds read high | 59,000 tested, 0.05% active; in the data active = max dye-equivalent concentration above about 11 nM; inconclusive = between about 1.1 nM and that limit
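Steps: pin-transfer compounds into pH 8.0 Tris (100 mM), hold 15 min at room temperature, image with a 547/598 nm filter pair, and convert intensities to rhodamine-equivalent concentration using a six-point on-plate rhodamine series.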
A488 fluor – compound autofluorescence in A488 spectral region; 59,000 tested, 0.1% active; compound autofluorescence, A488 spectral region, dye equivalency; Compound Type: qHTS ECL - MLSMR; max dye equivalency, M
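Readout is A488 dye-equivalent concentration, calibrated by a per-plate six-point Alexa 488 series. Compounds in 100 mM Tris buffer pH 8.0 were incubated 15 min at room temperature. Plates were imaged using 480 nm excitation/540 nm emission filters.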
A647 autofl – compound autofluorescence in A647 spectral region | max dye-equivalent concentration, M | AID 592 | 59,000 tested, under 10 active | Compound fluorescence, A647 channel (570/671 nm), Tris buffer
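Fluorescence read (570 nm ex, 671 nm em) after 15 min RT incubation of compounds in 100 mM Tris buffer, pH 8.0; values expressed as dye-equivalent concentration against a six-point A647 standard series on each plate.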
TexasRed autofl – Texas Red region autofluorescence; Compound fluorescence, Texas Red channel, 547/618 nm; active compounds read high; max dye-equivalent concentration, M; 59,000 tested, 0.06% active; in the data active = max dye-equivalent concentration above about 10 nM; inconclusive = between about 1.1 nM and that limit
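Fluorescence at ex 547/em 618 nm, normalized against an on-plate Texas Red standard series to give dye-equivalent concentration per compound concentration. Buffer 100 mM Tris, pH 8.0; 15 min RT incubation before CCD imaging.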
Resorufin fluor – compound fluoresces in the resorufin spectral region; Compound fluorescence, resorufin region 547/598 nm, buffer; active compounds read high; 59,000 tested, 0.04% active; max dye-equivalent concentration, M
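Read-out: intrinsic compound fluorescence at ex 547/em 598 nm after 15 min at RT in pH 8.0 Tris (100 mM). Values expressed as resorufin-equivalent concentration from per-plate standard series.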
Numbers stand for hits; . = inactive; ? = inconclusive. Compounds with a hit are over-represented: about 0.96% of the library has one in this group of screens. Unless noted, no rule for the calls is given here.

SMILES | Fluorescein fluor | Rhodamine autofl | A488 fluor | A647 autofl | TexasRed autofl | Resorufin fluor
Cc1ccc(Cn2c(=N)c(C(=O)NCc3ccco3)cc3c(=O)n4ccccc4nc32)cc1 | ? | . | . | . | . | .
COc1ccc(CNC(=O)C(C#N)c2nc3ccccc3nc2N2CCCC2)cc1 (stereo not drawn) | 3.48e-07M | . | 2.1e-08M | . | . | .
CCC1=C/C(=C/N(C)c2ccccc2)C(=O)S1 | 1.49e-08M | . | . | . | . | .
COc1ccc(CCNS(=O)(=O)c2ccc(C3CNC(=O)C3)cc2)cc1OC (stereo not drawn) | . | . | . | . | . | .
C=CCNc1nc(N)c(C(=O)Nc2cc(C)on2)s1 | . | . | . | . | . | .
CCN1CC=C2C(C#N)=C(N)C(C#N)(C#N)C(c3cc(Cl)ccc3Cl)C2C1 (stereo not drawn) | 2.4e-08M | . | . | . | . | .
COc1cccc(Nc2ncc3nc(-c4ccc(Cl)cc4)c(=O)n(C[C@H]4CCCO4)c3n2)c1 | . | . | . | . | . | .
FC(F)(F)c1ccccc1-c1ccc2ncnc(NCc3cccnc3)c2c1 | . | . | . | . | . | .
Cc1nn(-c2ccccc2)c(Cl)c1C1C(C#N)=C(N)OC2=C1C(=O)CCC2 (stereo not drawn) | ? | . | . | . | . | .
Cc1ccc(C2NC(=O)c3ccccc3N2)s1 (stereo not drawn) | . | . | . | . | ? | .
CCCCNC(=O)C(C#N)c1nc2ccccc2nc1N1CCCC1 (stereo not drawn) | 2.26e-07M | . | 1.2e-08M | . | . | .
COc1ccc2cc(C(c3nnnn3CCc3ccccc3)N3CCC(O)CC3)c(=O)[nH]c2c1 (stereo not drawn) | 1.44e-08M | 2.4e-08M | . | . | 4.1e-08M | 1.29e-08M
NC(=O)c1cc2ccc(O)cc2oc1=NCc1ccccc1 | 2.69e-07M | . | 1.48e-08M | . | . | .
COC(=O)[C@](C)(N)Cc1ccc(O)cc1 | ? | . | . | . | . | .
CC(C)OC(=O)c1nn2c(C(F)(F)F)cc(-c3ccc(Br)o3)nc2c1Br | 1.65e-08M | . | . | . | . | .
COc1ccc(C2C3=C(CC(C)(C)CC3=O)Nc3c2c(=O)[nH]c(=O)n3Cc2ccccc2)cc1OC (stereo not drawn) | 1.1e-08M | . | . | . | . | .
COc1ccc(C2CNC(=O)C2)cc1OC1CCCC1 (stereo not drawn) | 1.14e-08M | . | . | . | . | .
CSC(N)=NCCC[C@@H](N)C(=O)O | ? | . | . | . | . | .
COCCCNC(=O)C(C#N)c1nc2ccccc2nc1N1CCCC1 (stereo not drawn) | 6.6e-08M | . | ? | . | . | .

Screening results from PubChem BioAssay.
